Only some compounds are listed: those with a hit (about 3% of all), similar ones and a draw of the others.
Tau fibril FP: blocks human tau fibril formation measured by polarization. K18 P301L tau heparin fibrillization, Alexa594 FP, 6 h. Potency, µM (highest dose often 57.7 µM), for inactives: top-dose activity, negative = inhibition, actives largely listed as inhibitors. 280,000 tested, 0.39% active; also: potency is read from the fitted curve at half-maximal effect; nearly all actives have a fitted effect of over 55% in size
Target sequence (P10636 561-689 P618L limits assumed): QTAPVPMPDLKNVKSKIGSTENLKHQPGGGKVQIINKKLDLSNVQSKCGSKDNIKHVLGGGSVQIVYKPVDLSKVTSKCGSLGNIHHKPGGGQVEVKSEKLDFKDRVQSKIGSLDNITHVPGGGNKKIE
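Human tau K18 […] P301L fragment, 15 uM unlabeled plus 0.24 uM Alexa 594-labeled tau (final), with compound and 20 uM heparin in 100 mM sodium acetate pH 7; 6 hr at 37 C, then Alexa 594 FP read.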
JMJD2E inh: inhibitors of human JMJD2E histone demethylase; 230,000 tested, 1.6% active; B2RXH2; Potency, µM (top dose mostly 57.1 µM), for inactives: at the top dose activity change, negative = inhibition, actives largely listed as inhibitors; JMJD2E catalytic domain, FDH-coupled NADH fluorescence (FDH is formaldehyde dehydrogenase);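 also: potency is read from the fitted curve at half-maximal effect; 0% = wells with enzyme and -100% = buffer wells without enzyme; nearly all actives have a fitted effect of over 50% in size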
Target sequence (B2RXH2 1-337 limits assumed): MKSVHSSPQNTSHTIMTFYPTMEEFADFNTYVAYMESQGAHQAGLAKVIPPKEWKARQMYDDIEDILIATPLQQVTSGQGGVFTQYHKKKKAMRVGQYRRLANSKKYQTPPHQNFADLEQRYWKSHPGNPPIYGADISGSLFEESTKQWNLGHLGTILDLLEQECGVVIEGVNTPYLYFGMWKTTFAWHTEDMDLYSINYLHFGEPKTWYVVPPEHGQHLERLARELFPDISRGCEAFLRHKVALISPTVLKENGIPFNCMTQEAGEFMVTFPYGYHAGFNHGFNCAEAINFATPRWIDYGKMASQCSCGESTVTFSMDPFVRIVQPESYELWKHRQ
Tau ThT inhib: blocks human tau fibril formation measured by thioflavin T; AID 1460; 270,000 tested, 2.1% active; Potency, µM (titrated, usually from 57.4 µM), for the others: at the top dose activity, negative = inhibition, most hits filed as inhibitors; recombinant tau K18 P301L, heparin-induced fibrillization, ThT fluorescence; P10636; also: potency is read from the fitted curve at half-maximal effect; nearly all actives have a fitted effect of over 55% in size
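Aggregation was driven by heparin (20 uM final) acting on recombinant tau […] bearing P301L in 100 mM sodium acetate pH 7; fibrils were detected with Thioflavin T.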
Tau fluor cs: counter-screen for tau fibril formation inhibitors; tau K18 P301L (four-repeat tau fragment) Alexa594 fluorescence, heparin fibrillization; Potency, µM (doses to about 57.7 µM), inactives show at the top dose activity change, negative = decrease; 280,000 tested, 0.93% active; also: potency is read from the fitted curve at half-maximal effect; nearly all actives have a fitted effect of over 55% in size
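Human K18 P301L tau (15 uM unlabeled plus 0.24 uM Alexa 594-labeled, final) in 100 mM sodium acetate pH 7 was mixed with compound and 20 uM heparin and incubated 6 hr at 37 C.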
FBPA coupling cs: coupling enzyme interference in Giardia aldolase counter-screen | coupling enzyme system counterscreen, AmpLite Red fluorescence | activity change, negative = inhibition, % at 58.2 µM, hits read low | 290,000 tested, 0.67% active | AID 2472; in the data active = activity change below about -30%
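Coupling enzymes only (glyceraldehyde-3-phosphate) + compound, at 57.5 uM final, 10 min RT; add substrate/coupling/AmpLite Red mix, 20 min RT; fluorescence ex 525/em 598 nm. Actives flag coupling-system interference.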
* hit, by the source's call; u = inconclusive; x = not tested or not shown; ! = a repeat was not active; [ ] = remark or other dose. Unless noted, calls follow the shape of the dose curve; as a rule, active = well fitted curve in the direction sought with a large enough effect; inconclusive = small, poorly fitted or top-dose-only effect, or another doubt; inactive = no such curve, though single readings can be large; an effect the other way counts as inactive or inconclusive. Unless noted, % is scaled to controls: 0 for no effect and ±100 for the full control effect.

SMILES	Tau fibril FP	JMJD2E inh	Tau ThT inhib	Tau fluor cs	FBPA coupling cs
Oc1c(C=Nc2cccnc2)sc2ccccc12	10.6%	u	12.6µM*	-12.3%	-2.9
CCN(Cc1ccncc1)Cc1c(O)ccc2cc(Br)ccc12	-0.2%	7.08µM*	u	u	-54.3*
O=C(CCC1N=C2c3ccccc3N=C(SCc3ccc(F)cc3)N2C1=O)NCCc1ccccc1 (configuration not stated)	-2.3%	x	0.8%	3.3%	x
CCOC(=O)c1ccc(N2C(=O)c3n[nH]c(-c4ccco4)c3C2c2ccccc2OC)cc1 (configuration not stated)	u	x	-5.5%	u	x
COc1ccccc1N1CCN(CCn2c(=O)c3c(c4ccccc4n3C)n(C)c2=O)CC1	u	x	u	1.2%	x
COC(=O)C1=CN(c2cccc(C)c2)C=C(C(=O)OC)C1c1cc(OC)c(O)c([N+](=O)[O-])c1	13.1%	-15.0%	15.8µM*	u	1.4
CC(=O)Nc1sc(N/N=C\c2ccco2)nc1-c1cccs1	u	-23.4%	15.8µM*	u	1.7
COc1ccc(NC(=O)N2CCc3c(sc4c3CCCC4)C2c2ccc(F)cc2)cc1 (configuration not stated)	2.5%	x	-3.9%	-15.3%	x
COC(=O)c1cc(Cl)ccc1NC(=O)CSc1ncc(S(=O)(=O)c2ccc(Br)cc2)c(=O)[nH]1	u	x	31.6µM*	-17.2%	x
CCCCOC(=O)c1ccc(NS(=O)(=O)c2c(C)nc3scc(C)n3c2=O)cc1	-8.3%	x	-0.1%	-27.5%	x
COc1ccccc1NC(=O)N1CCOc2ccccc21	4.0%	x	u	12.6µM*[quencher]	x
Oc1ccc(/C=N/N=C/c2ccc(O)c(O)c2)cc1O	x	x	x	x	-4.2
CC(=O)c1ccc(-c2ccc(/C=C(/Sc3n[nH]c(C)n3)C(=O)O)o2)cc1	-5.1%	-19.4%	1µM*	u	-5.2
Cc1ccc(/C=C\c2nccc3c2[nH]c2ccccc23)cc1	-15.3%	u	u	11.2µM*[quencher]	-4.1
O=[N+]([O-])c1ccc(Cl)c2cccnc12	-7.8%	3.3%	-4.9%	-6.6%	-9.6
COc1cc(/C=N/c2oc(-c3ccccc3)cc2C#N)ccc1O	8.7%	u	15.8µM*	u	0.9
CCC[C@H](NC(C)=O)C(=O)N[C@H]1CC(=O)ONCCCC[C@@H](C(N)=O)NC(=O)[C@H](Cc2c[nH]c3ccccc23)NC(=O)[C@H](CCCN=C(N)N)NC(=O)[C@@H](Cc2ccc3ccccc3c2)NC(=O)[C@H](Cc2cnc[nH]2)NC1=O	x	x	x	x	-0.5
C=C(C(=O)OC)C(NC(=O)OC)c1ccccc1 (configuration not stated)	-17.8%	6.2%	-8.5%	-20.9%	0.5
Cc1nc(S/C(=C/c2ccc(-c3ccc(C(=O)O)cc3)o2)C(=O)O)n[nH]1	-14.4%	-12.8%	4.47µM*	-13.3%	-1.2
COC(=O)c1c(C)sc(-c2c(-c3ccc4c(c3)OCCO4)[nH]c3[nH]c(=O)[nH]c(=O)c23)c1O	u	x	u	20µM*[quencher]	x
Cc1cccc(C2=NN(c3ccccc3)[C@H](CO)[C@H]2C)c1	u	x	u	u	-11.5
O=[N+]([O-])c1ccc(Sc2cccc[n+]2[O-])c2nonc12	u	57.0%	5.01µM*	12.6µM*[quencher]	-80.3*
O=C(Nc1sc2c(c1C(=O)O)CCC2)c1cccc(Cl)c1	x	x	x	x	-19.5
CC(=O)NC1CCCN(O)C(=O)/C=C(\C)CCOC(=O)C(NC(C)=O)CCCN(O)C(=O)/C=C(\C)CCOC(=O)C(NC(C)=O)CCCN(O)C(=O)/C=C(\C)CCOC1=O (configuration not stated)	-3.0%	7.94µM*	-13.0%	-6.7%	1.5
COC[C@H]1OC=C[C@@H](OC)[C@@H]1OC	1.6%	1.9%	-4.0%	0.0%	0.1
SMILES	Tau fibril FP	JMJD2E inh	Tau ThT inhib	Tau fluor cs	FBPA coupling cs
O=C(CC1(O)C(=O)N(CCc2ccccc2)c2ccc(Br)cc21)c1ccc(F)cc1 (configuration not stated)	5.8%	x	u	u	x
CCn1c2ccccc2c2cc(NC(=O)COC(=O)c3cccc(S(=O)(=O)NC)c3)ccc21	0.9%	-12.0%	u	10µM*[quencher]	0.0
O=C1c2ccccc2C(=O)c2c1ncn2-c1ccccc1	5.8%	3.3%	-10.9%	-7.3%	-35.6*
CCOc1ccc(CNc2ccc(N3CCCC3)cc2)cc1	u	15.8µM*	7.08µM*	u	-13.5
COC(=O)CCC(=O)OC1(C)C(=O)C=C2C=C(C3CC3)N(Cc3ccccc3)C=C2C1=O (configuration not stated)	u	14.1µM*!	11.2µM*!	-9.3%[11.6 µM]	1.6
COc1ccc(N2CCN(C(=O)c3sc4nc5n(c(=O)c4c3C)CCC5)CC2)cc1	-2.7%	x	-12.7%	-13.4%	x
COc1ccc(-c2cc(C(F)(F)F)nc(SCCC(=O)Nc3cc(C)on3)n2)cc1	-7.0%	22.4µM*	-1.8%	-2.8%	2.9
O=C(C[n+]1cccc(CO)c1)Nc1nc2ccccc2s1	7.9%	10µM*	-9.3%	-1.7%	2.7
S=c1nc(-c2ccccc2)n(-c2ccccc2)[nH]1	x	x	x	x	-0.1
C=CCN1c2ccccc2[C@]23C[C@@H](C(=O)OC)N(S(=O)(=O)c4cccs4)C2=NC(C(=O)OC)=C(C(=O)OC)[C@H]13	-5.0%[11.6 µM]	9.1%[11.4 µM]	-2.6%[11.5 µM]	-9.0%[11.6 µM]	0.1
Cc1cc(C)cc(NC(=O)Cn2c(=O)n(Cc3ccco3)c(=O)c3oc4ccccc4c32)c1	u	x	10.6%	-19.2%	x
CC(C)N(C(=O)Cn1cc(SCC(=O)Nc2ccccc2F)c2ccccc21)C(C)C	-7.9%	x	-10.0%	-6.0%	x
COC(=O)c1ccccc1NC(=O)c1cnc(Nc2ccc(OC)cc2)c2ccccc12	0.3%	x	u	4.47µM*[quencher]	x
Cc1ccc(NS(=O)(=O)c2cc(NC(=O)c3ccc4c(c3)NC(=O)CS4)ccc2Cl)c(C)c1	25.1µM*	u	-13.1%	u	-3.0
N=C1/C(=C/c2ccco2)C(=O)N=C2SC(CC(=O)N3CCCC3)=NN12	x	x	x	x	1.1
CC#CCN1c2ccccc2[C@]23C[C@@H](C(=O)OC)N(S(=O)(=O)c4ccc(C)cc4)C2=NC(C(=O)OC)=C(C(=O)OC)[C@H]13	1.4%[11.6 µM]	3.1%[11.4 µM]	-5.4%[11.5 µM]	-14.0%[11.6 µM]	-0.1
O=C1OCCC1N(C(=O)C1CC1)c1cccc(Cl)c1 (configuration not stated)	x	x	x	x	0.5
Oc1ccccc1/C=N/Nc1nc2ccccc2o1	13.5%	28.2µM*	u	u	-1.6
Nc1nc(SCc2ccc([N+](=O)[O-])cc2)c2ncn([C@@H]3O[C@H](CO)[C@H](O)[C@H]3O)c2n1	7.0%	-1.4%	-11.1%	-5.2%	x
Oc1c(I)cc(Cl)c2cccnc12	u	14.1µM*	u	u	-12.5
C=C(C)C(O)/C=C/c1cccc(OC)c1 (configuration not stated)	1.4%[11.6 µM]	x	u	-21.3%[11.6 µM]	0.1
Oc1c(C=Nc2ccccc2)sc2ccccc12	-7.6%[2.34 µM]	u	-3.6%	6.4%[2.34 µM]	0.2
COc1cccc(NC(=O)CSc2nc(=O)[nH]c3c2CCCC3)c1	-12.8%	x	-7.2%	-7.9%	x
COc1ccc2c(c1)CCc1cc(C(=O)N3CCN(c4ccc(N5CCOCC5)nn4)CC3)sc1-2	u	u	8.91µM*	-23.7%	-58.3*
COc1cccc(/C=N/NC(=O)c2cccc([N+](=O)[O-])c2)c1OS(=O)(=O)c1ccccc1	3.3%	5.2%	-9.9%	u	1.9

Source: PubChem (National Center for Advancing Translational Sciences (NCATS))
